Source: PubChem (several laboratories)
Only some compounds are listed: those with a hit (about 2% of all), similar ones and a draw of the others.
ABHD5 PLIN5 PPI: ABHD5-PLIN5 protein interaction inhibition. inhibition, % at 4 µM. 360,000 compounds, 0.78% hits. Split G. princeps luciferase complementation, luminescence, 4 h;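 active = inhibition above the mean inhibition across every tested compound plus 3 SD, cut at about 22% in these data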;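 also: 0% = DMSO only wells and the 100% control is not disclosed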
NOD2 RIPK2 PPI: blocks binding of human NOD2 to RIPK2. 360,000 compounds, 0.38% hits. inhibition, % at 4.98 µM. CHO BLA complementation NOD2-RIPK2, CCF4 ratio. O43353; in the data active = inhibition above about 21%;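 also: 0% = vehicle only and 100% = reference blocker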
Granule exo inh: blocks lytic granule exocytosis; TALL-104 LAMP-1 surface exposure, flow cytometry; cells stimulated with thapsigargin and PMA; inhibition, % at 10 µM; 360,000 compounds, 0.66% hits;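 active = inhibition above about 55%, limit read from the data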
TLR4-MyD88 BLA: blocks binding of human TLR4 to MyD88 | O00206+Q99836 | HeLa CL3-4 TLR4/MyD88 BLA complementation, FRET ratio | inhibition, % at 8.4 µM | 200,000 compounds, 0.18% hits; in the data active = inhibition above about 25%;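 also: 0% = vehicle and 100% = reference inhibitor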
Beta2AR agonist: human beta-2 adrenergic receptor agonism by FAP. P07550. Am2.2-beta2AR cells, FAP receptor internalization, flow cytometry. response, % (no concentration beside the values). 340,000 compounds, 0.43% hits. AID 504454;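 active = response above a set limit, near 3 SD of response in nonfluorescent compounds, cut at about 42% in these data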
TLR9-MyD88 inh: TLR9-MyD88 interaction inhibition; CHO BLA complementation TLR9-MyD88, CCF4 FRET ratio; AID 504734; 340,000 compounds, 0.21% hits; inhibition, % at 4.98 µM; Q9NR96+Q99836;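 active = inhibition above the mean over all tested compounds plus 3 SD, cut at about 21% in these data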;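 also: 0% = DMSO only wells and 100% = clavulanate BLA inhibitor control wells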
B2AR ag CP1: activates human beta-2 adrenergic receptor | 1,100 compounds, 25% hits | shares compounds with Beta2AR agonist | AID 540358 | Am2.2-beta2AR cells, FAP surface receptor, flow cytometry; active compounds read low | percent response (surface receptor), % at 10 µM;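 active = surface receptor percent response at or below 58%, roughly 3 SD from nonfluorescent compounds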
FAP fluor counter: counter-screen for beta-2AR agonists: fluorescence in Am2.2 cells | shares compounds with Beta2AR agonist | 1,100 tested, under 10 active | FAP fluorogen flow cytometry, fluorescence counterscreen; active compounds read low | calls only at 10 µM | AID 588765;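 active = percent response below a set limit in fluorescence channel 1 and below 50% in channel 8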
* marks the source's active call; other numbers are inactive results; ! = not active in a repeat.

For O=c1nc(-c2ccccc2)c2ccccc2[nH]1 the results were ABHD5 PLIN5 PPI 0, NOD2 RIPK2 PPI -13, Granule exo inh -2, TLR4-MyD88 BLA -6, Beta2AR agonist 60*, TLR9-MyD88 inh -17, B2AR ag CP1 113 and FAP fluor counter inactive.
Screening C[C@@H]1[C@@H](Sc2ccccc2)CC(=O)O[C@@H]1c1ccc(-c2ccccc2)cc1 returned ABHD5 PLIN5 PPI 7, NOD2 RIPK2 PPI 1, Granule exo inh -1, Beta2AR agonist 15 and TLR9-MyD88 inh 7.
`CC(C)C[C@H](NC(=O)/C=C/[C@H]1O[C@@H](n2ccc(=O)[nH]c2=O)[C@H](O)[C@@H]1O)C(=O)O` gave ABHD5 PLIN5 PPI 4, NOD2 RIPK2 PPI 2 and Granule exo inh -3.
For CC(=O)Nc1cccc(-c2ccnc3c2CC(C)(C(=O)Nc2ccc(C(C)C)cc2)O3)c1 (configuration not stated) the results were ABHD5 PLIN5 PPI 1, NOD2 RIPK2 PPI -3 and Granule exo inh 7.
For O=C(C(O)c1ccccc1)N1CCN(S(=O)(=O)c2ccc(F)c(F)c2)CC1 (configuration not stated) the results were ABHD5 PLIN5 PPI 0, NOD2 RIPK2 PPI -2 and Granule exo inh -1.
`Cc1ccc(Nc2c(-c3ccccn3)nc3cc(C)ccn23)cc1` gave ABHD5 PLIN5 PPI 6, NOD2 RIPK2 PPI 3, Granule exo inh 3, TLR4-MyD88 BLA 1, Beta2AR agonist 76*, TLR9-MyD88 inh 9, B2AR ag CP1 128 and FAP fluor counter inactive.
`COc1ccc(NC(=O)C2Cc3c(-c4cccc(NC(C)=O)c4)ccnc3O2)cc1` (configuration not stated) gave ABHD5 PLIN5 PPI 2, NOD2 RIPK2 PPI -2 and Granule exo inh 4.
For O=S(=O)(Nc1cccc(-c2cn3cccnc3n2)c1)c1ccc(-c2ccccc2)cc1 the results were ABHD5 PLIN5 PPI 15, NOD2 RIPK2 PPI -8, Granule exo inh -11, TLR4-MyD88 BLA 7, Beta2AR agonist 110*, TLR9-MyD88 inh 7, B2AR ag CP1 12* and FAP fluor counter inactive.
Screening COc1cccc(NC2c3ccccc3C(=O)N2Cc2ccco2)c1 (configuration not stated) returned ABHD5 PLIN5 PPI 3, NOD2 RIPK2 PPI -2, Granule exo inh -1, TLR4-MyD88 BLA 4, Beta2AR agonist 69*, TLR9-MyD88 inh 6, B2AR ag CP1 104 and FAP fluor counter inactive.
O=C(Nc1ccc(Br)cc1)c1cccc(S(=O)(=O)Nc2cnc3ccccc3c2)c1 was read as ABHD5 PLIN5 PPI 1, NOD2 RIPK2 PPI -9, Granule exo inh 7, TLR4-MyD88 BLA -1, Beta2AR agonist 47*, TLR9-MyD88 inh -15, B2AR ag CP1 104 and FAP fluor counter inactive.
Screening CCCc1ccc(OCc2nc(-c3ccc(NC(=O)c4cccs4)cc3)no2)cc1 returned ABHD5 PLIN5 PPI 0, NOD2 RIPK2 PPI -6, Granule exo inh 0, TLR4-MyD88 BLA 9, Beta2AR agonist -5, TLR9-MyD88 inh 7, B2AR ag CP1 75 and FAP fluor counter inactive.
For O=S1(=O)CC(N2CCN(c3ccccn3)CC2)CN1Cc1ccccc1 (configuration not stated) the results were ABHD5 PLIN5 PPI 12, NOD2 RIPK2 PPI -4 and Granule exo inh -8.
`CC(=O)c1cccc(N=c2scc(-c3ccc(S(=O)(=O)N4CCOCC4)cc3)n2CCO)c1` gave ABHD5 PLIN5 PPI -4, NOD2 RIPK2 PPI 0, Granule exo inh 13, TLR4-MyD88 BLA -6, Beta2AR agonist 104*, TLR9-MyD88 inh -7, B2AR ag CP1 117 and FAP fluor counter inactive.
For CC1CCC(C(C)C)C(NC(=O)c2ccncc2)C1 (configuration not stated) the results were ABHD5 PLIN5 PPI 3, NOD2 RIPK2 PPI -3 and Granule exo inh 24.
O=C(CCN1C(=O)c2ccccc2C1=O)Oc1ccc2ccccc2c1 was read as ABHD5 PLIN5 PPI -2, NOD2 RIPK2 PPI -11, Granule exo inh -1, TLR4-MyD88 BLA 1, Beta2AR agonist 1 and TLR9-MyD88 inh -8.
`NS(=O)(=O)c1cccc(NC(=O)c2cccc(N3C(=O)c4ccccc4C3=O)c2)c1` gave ABHD5 PLIN5 PPI -5, NOD2 RIPK2 PPI -7, Granule exo inh 5, Beta2AR agonist -7, TLR9-MyD88 inh -2, B2AR ag CP1 108 and FAP fluor counter inactive.
O=C(c1cc(COc2ccc(F)cc2Cl)on1)N1CC2C[C@@H]3CC1C[C@H](C2)C3 was read as ABHD5 PLIN5 PPI -7, NOD2 RIPK2 PPI 4, Granule exo inh -1, Beta2AR agonist 87*, TLR9-MyD88 inh 9, B2AR ag CP1 23* and FAP fluor counter inactive.
Cc1ccc(NC(=O)c2ncn(CCCNCCCc3ccccc3)n2)cc1C was read as ABHD5 PLIN5 PPI 8, NOD2 RIPK2 PPI 6, Granule exo inh 23, Beta2AR agonist 42*, TLR9-MyD88 inh 2, B2AR ag CP1 130 and FAP fluor counter inactive.
For CCOc1ccc(CNC(=O)c2ccc(NC(=O)C3=CSCCO3)cc2)cc1 the results were ABHD5 PLIN5 PPI -8, NOD2 RIPK2 PPI 2, Granule exo inh -10, Beta2AR agonist 105*, TLR9-MyD88 inh -1, B2AR ag CP1 21* and FAP fluor counter inactive.
Screening CN(C)C(CNC(=O)c1ccc(NC(=O)CC#N)cc1)c1ccccc1 (configuration not stated) returned ABHD5 PLIN5 PPI 6, NOD2 RIPK2 PPI -9, Granule exo inh -2, TLR4-MyD88 BLA -2, Beta2AR agonist 47*, TLR9-MyD88 inh 4, B2AR ag CP1 97 and FAP fluor counter inactive.
For COc1ccc(CN(C)C(=O)c2cc(S(=O)(=O)N3CCCCCC3)ccc2OC)cc1OC the results were ABHD5 PLIN5 PPI 11, NOD2 RIPK2 PPI -20, Granule exo inh 42, Beta2AR agonist 3 and TLR9-MyD88 inh -4.
`Nc1ccn([C@@H]2O[C@H](CNCc3ccc(N4CCNCC4)cc3)[C@@H](O)[C@H]2O)c(=O)n1` gave ABHD5 PLIN5 PPI 2, NOD2 RIPK2 PPI -4, Granule exo inh -6 and TLR9-MyD88 inh -1.
O=C(NCc1ccc(F)cc1F)[C@@H]1CCCN1C(=O)[C@@H]1CCCN1C(=O)c1cccc2ccccc12 was read as ABHD5 PLIN5 PPI -4, NOD2 RIPK2 PPI -8 and Granule exo inh -4.
C=CCNC(=O)/C(C#N)=C\c1cc(Cl)c(O)c(OCC)c1 was read as ABHD5 PLIN5 PPI -1, NOD2 RIPK2 PPI -4, Granule exo inh -6, TLR4-MyD88 BLA 2, Beta2AR agonist 1 and TLR9-MyD88 inh -7.
